This note sets out measurements from PubChem BioAssay (EPA / NIEHS).

Calls of active or inactive are those of the source. The calls were made as follows: active = hit-call score of the fitted dose curve at least 0.9, where 1 is the maximum; inactive = score below 0.9.

A short description of this assay: CCTE_Padilla_ZF_Score.General: CCTE's 144 Hour Post-fertilization zebrafish Assay Score for General Malformation, Padilla Lab (AID 2284411). How it is done: CCTE_Padilla_ZF_Phenotype_Score is a whole embryo, multiplexed assay using zebrafish ova exposed for 144 hours post fertilization on a 96-well plate.CCTE_Padilla_ZF_Score.General is one of one assay component(s) measured or calculated from the CCTE_Padilla_ZF_Phenotype_Score assay. It is designed to make measurements of zebrafish development as detected with brightfield microscopy of developing zebrafish embryos.Data from the assay component CCTE_Padilla_ZF_Score.General was analyzed into 1 assay endpoints. This assay endpoint, CCTE_Padilla_ZF_Score.General, was analyzed in the positive analysis fitting direction relative to DMSO as the negative control and baseline of activity. Using a type of viability reporter, gain-of-signal activity can be used to understand changes in developmentals as they relate to the whole embryo. To generalize the intended target to other relatable targets, this assay endpoint is annotated to the zebrafish development intended target family, where the subfamily is embryonic morphogenesis.
Zebrafish husbandry: Wild type adult zebrafish (Danio rerio; undefined outbred stock obtained from Aquatic Research Organisms, Hampton, NH, 03842) were housed in an AAALAC-approved animal facility at 28C with a 14:10 h light: dark cycle (lights on at 08:30 h). Adult fish (2-3 females per male; density = 15-20 adults per tank) were kept in one of several 9-liter (L) flow-through colony tanks (Aquaneering Inc., San Diego, CA). All adults in a colony tank were placed in a 2 L (static) breeding tank (Aquatic Habitats, Apopka, FL) one hour prior to light onset. Typically, adults from two to three colony tanks were mated on the same day. Two hours after light onset the adults were returned to the colony tank. All embryos were gathered from each breeder tank, pooled, and placed in a 28C water bath for 2 h, followed by two washes with 0.06% bleach (v/v) in 10% Hanks' Balanced Salt Solution (13.7 mM NaCl 0.54 mM KCl, 25 uM Na2HPO4, 130 uM CaCl2 100 um MgSO4 and 420 um NaHCO3,), hereafter referred to as Hanks' solution, for 5 min in order to remove any residual bacteria or fungi. Immediately following washing, the embryos were examined, and healthy embryos were separated from dead or unfertilized eggs and moved into fresh Hanks'. Chemical exposures: Zebrafish embryos were exposed in 96-well plates. Between 6- and 8-hours post fertilization (hpf), healthy embryos (with chorions) were transferred, one embryo per well, into 96 well (0.5 mL) microtiter plates (Cell Culture-Treated, Flat-Bottom Microplate 96 well [Corning Costar, Kennebunk, ME; Cat 09-761-145]) filled with 200 uL of Hanks' solution. A random number generator was used to assign the order in which the rows of embryos were plated in 96 well plates each week. After plating, the embryos were dosed with 0.8 uL of the chemical dosing solution then immediately sealed with AlumaSeal II (Excel Scientific Inc, Victorville, CA) to prevent volatilization of the chemicals, and then placed in a leakproof secondary container. These containers were placed in an incubator maintained on a 14:10 h light: dark cycle at 26C for rearing. On 5 dpf, live larvae were gently moved out of the plate with test chemicals and into a new 96 well mesh plate (Millipore Corp., Bedford, MA) with just the Hanks' solution. Once within the mesh well plate, the animals were rinsed with 400 uL of fresh Hanks' three times, and then the plates were covered with a non-adhesive material (Microseal A, BioRad, Hercules, CA), plate lid added, and then plate sides wrapped in Parafilm (PM992, Bermis Company, Neenah, WI), and returned to the incubator. […]
For `FC(F)(F)C(F)(C(F)(F)F)C(F)(F)C(F)(F)CC1CO1` (stereo unspecified), the call was inactive.

`C=CC(=O)OCC(F)(F)C(F)F`: the concentration at half-maximal activity (AC50) was 7.91 µM (active).

On to `CC(C)Nc1ccc(Nc2ccccc2)cc1`, for which the AC50 is 2.6 µM (active).

For `O=P(OCC(Br)CBr)(OCC(Br)CBr)OCC(Br)CBr` (stereo unspecified), the AC50 was 2.01 µM (active).

Regarding `OCC(F)(F)OC(F)(F)C(F)(F)OC(F)(F)C(F)(F)OC(F)(F)CO`, the outcome was inactive.

In the case of `O=S1(=O)OCC2C(CO1)C1(Cl)C(Cl)=C(Cl)C2(Cl)C1(Cl)Cl` (stereo unspecified), the AC50 is 0.165 µM (active).

For the compound `CC(C)(C)c1ccccc1OP(=O)(Oc1ccccc1)Oc1ccccc1`, the concentration at half-maximal activity (AC50) was 8.75 µM (active).

With `O=S(=O)(F)C(F)(F)C(F)(F)C(F)(F)C(F)(F)C(F)(F)C(F)(F)C(F)(F)C(F)(F)F`, the result was inactive.

Turning to `O=c1ssc(Cl)c1Cl`, the call was inactive.

As to `CC(O)C(F)(F)C(F)(F)F` (stereo unspecified), the outcome was inactive.

Turning to `CCOP(=S)(OCC)SCS(=O)(=O)CC`, the half-maximal activity concentration (AC50) is 65.2 µM (active).

In the case of `Cc1c([N+](=O)[O-])cc2c(c1[N+](=O)[O-])C(C)(C)CC2(C)C`, the concentration at half-maximal activity (AC50) was 2.8 µM (active).

As for `O=C(O)C(F)(OC(F)(F)C(F)(F)C(F)(F)F)C(F)(F)F` (stereo unspecified), the compound was classed as inactive.

In the case of `NC(=O)C(F)(F)C(F)(F)F`, the compound was called inactive.

On to `CCCCC(CC)COP(=O)(Oc1ccccc1)Oc1ccccc1` (stereo unspecified), for which the half-maximal activity concentration (AC50) was 3.23 µM (active).

Turning to `O=C(O)C(F)(F)C(F)(F)C(=O)O`, the call was inactive.

Turning to `O=C(O)C=CC(F)(C(F)(F)F)C(F)(F)F`, the compound was called inactive.

Take `OCC(F)(F)OC(F)(F)C(F)(F)OC(F)(F)C(F)(F)OC(F)(F)F`: the AC50 is 16.2 µM (active).

For the compound `O=C(O)C(F)(F)OC(F)(F)C(F)(F)OC(F)(F)C(=O)O`, the outcome was inactive.

As for `N#Cc1c(-c2ccc(Cl)cc2)[nH]c(C(F)(F)F)c1Br`, the compound was called inactive.

Turning to `COC(=O)C(F)(F)C(F)(F)OC(F)(C(F)(F)F)C(F)(F)OC(F)=C(F)F` (stereo unspecified), the outcome was inactive.

In the case of `CCOP(=S)(OCC)SCSc1ccc(Cl)cc1`, the AC50 is 8.15 µM (active).

With `c1ccc2c(c1)sc1ccccc12`, the call was inactive.

`OCC(F)(F)OC(F)(F)C(F)(F)OC(F)(F)CO`: the call was inactive.

Take `O=C(O)C(F)(F)OC(F)(F)C(F)(F)OC(F)(F)F`: the outcome was inactive.

As to `Nc1ccc([N+](=O)[O-])cc1Cl`, the compound was called inactive.

The AC50 is the midpoint of the concentration-response curve, whichever way the signal moves.
